Hits are enriched below; roughly 4.2% of the tested compounds scored in any of these assays.
RecA intein inh: Mtb RecA intein splicing inhibitors, primary screen, biochemical, fluorescence, HTS; Protein RecA (Mycobacterium tuberculosis (strain ATCC 25618 / H37Rv)), P9WHJ3; 0.75% of 290,000 active; cell-free RecA intein splicing; inhibition, % (test concentration not listed); in the data active means inhibition above about 30%
Mtb FBA inh: Mtb FBA enzyme inhibitors, primary screen, biochemical, fluorescence, strain H37Rv. Fructose-bisphosphate aldolase (Mycobacterium tuberculosis (strain ATCC 25618 / H37Rv)), …. AID 588726, 2011. inhibition, % at 1 µM. purified M. tuberculosis FBA, fluorescence read-out. 2.3% of 360,000 active
Target sequence (P9WQA3 whole entry, looked up): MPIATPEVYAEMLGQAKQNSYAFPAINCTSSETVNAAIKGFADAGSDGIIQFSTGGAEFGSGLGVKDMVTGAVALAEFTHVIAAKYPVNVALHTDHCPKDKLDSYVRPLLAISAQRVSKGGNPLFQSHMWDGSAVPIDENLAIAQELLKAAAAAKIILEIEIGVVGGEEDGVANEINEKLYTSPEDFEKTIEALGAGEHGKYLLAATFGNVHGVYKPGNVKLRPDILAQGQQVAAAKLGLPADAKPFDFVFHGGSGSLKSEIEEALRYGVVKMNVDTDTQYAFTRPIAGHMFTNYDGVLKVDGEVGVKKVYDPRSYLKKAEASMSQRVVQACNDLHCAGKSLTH
PrPC TRFRET: inhibitors of human cell surface prion protein PrPC, primary screen, cell-based, TR-FRET. TR-FRET read-out. inhibition, % at 13.8 µM. 0.43% of 370,000 active. AID 720596, 2013; in the data active means inhibition above about 24%
BJeLR lethal: MLPCN primary cell-based screen for lethality selective to Ras in HRASV12 cells; 0.17% of 300,000 active; inhibition, % (concentration not given with the values); BJeLR (HRASV12) viability, CellTiter-Glo ATP luminescence, 48 h; in the data active means inhibition above about 50%
GDH-TPI counter-1: GDH-TPI coupling enzyme inhibitors, primary screen, artefact control for M. tuberculosis FBA inhibitor project, biochemical, absorbance, full deck; GDH-TPI coupled enzyme counterscreen, NADH absorbance; inhibition, % at 4.8 µM; 1.2% of 360,000 active; in the data active means inhibition above about 30%
Mtb FBA confirm: M. tuberculosis aldolase blockers, biochemical, fluorescence, strain H37Rv, confirmation | AID 651616, 2012 | inhibition, % at 1 µM | shares compounds with Mtb FBA inh | purified M. tuberculosis FBA, fluorescence read-out | 78% of 5,600 active
GDH-TPI counter-2: GDH-TPI coupling enzyme inhibitors, artefact control for M. tuberculosis FBA inhibitor project, biochemical, fluorescence, high throughput; 81% of 5,600 active; GDH-TPI coupled enzyme counterscreen; inhibition, % at 1 µM; shares compounds with Mtb FBA inh; in the data active means inhibition above about 10%
GDH-TPI DR: GDH-TPI coupling enzyme inhibitors, dose response, artefact control for M. tuberculosis FBA inhibitor project, biochemical, fluorescence, IC50 | shares compounds with Mtb FBA inh | GDH-TPI coupled enzyme assay, artifact counterscreen | IC50, µM | 79% of 170 active; call rule not given here
Large screens that a line does not name were inactive (follow-up assays come after a bar, where shown). Unless noted, no stated cut-off is given here; in the data, active means inhibition above about 27%; inactive means the rest.

COc1ccc(Nc2ccccc2N)cc1	none
CC(=O)c1ccc(S(=O)(=O)NCC2CCN(C(=O)C(=O)c3cc4ccccc4o3)CC2)cc1	none (no result: RecA intein inh, Mtb FBA inh, BJeLR lethal, GDH-TPI counter-1)
COc1ccc(CCNc2oc(-c3ccc(C)cc3)nc2C#N)cc1OC	Mtb FBA inh 51 | Mtb FBA confirm 70 | GDH-TPI counter-2 62
Cc1ccc(-c2cc(C(=O)O)c3ccccc3n2)c(C)c1	none
O=C(Nc1ccc(C(O)(C(F)(F)F)C(F)(F)F)cc1)c1ccc(F)cc1F	none (no result: RecA intein inh, Mtb FBA inh, BJeLR lethal, GDH-TPI counter-1)
Fc1ccc(-c2n[nH]c(=S)n2N=Cc2ccc(-c3ccccc3)cc2)cc1	none (no result: RecA intein inh, Mtb FBA inh, BJeLR lethal, GDH-TPI counter-1)
CC(Oc1ccccc1)C(=O)N1CCN(c2ccc(N3CCOCC3)nn2)CC1 (stereo unspecified)	Mtb FBA inh 30 | Mtb FBA confirm inactive | GDH-TPI counter-2 inactive
COCCCNC(=S)N(CCO)Cc1cc2cc3c(cc2[nH]c1=O)OCO3	Mtb FBA inh 30.8 | Mtb FBA confirm active | GDH-TPI counter-2 active
N#Cc1nc(-c2ccccc2)oc1NCc1ccco1	Mtb FBA inh 101 | Mtb FBA confirm 59 | GDH-TPI counter-2 50
COc1ccc(N2CCN(CCCNC(=O)CCOC(C)(C)C)CC2)cc1	none (no result: RecA intein inh, Mtb FBA inh, BJeLR lethal, GDH-TPI counter-1)
COc1ccc2[nH]c(C(=O)NCc3ccccc3)cc2c1	Mtb FBA inh 56 | Mtb FBA confirm 64 | GDH-TPI counter-2 46
CC(C)Cn1c(N)c(C(=O)NCCN2CCOCC2)c2nc3ccccc3nc21	Mtb FBA inh 110 | Mtb FBA confirm 77 | GDH-TPI counter-2 73
Cn1c(=O)c2cc(NC(=O)NCc3ccccc3)ccc2n1C/C=C/c1ccccc1	Mtb FBA inh 77.2 (no result: RecA intein inh, BJeLR lethal) | Mtb FBA confirm 98.7 | GDH-TPI counter-2 60.3
Cc1ccccc1-c1nc(NC(C)C)nc2ccsc12	Mtb FBA inh 64 (no result: RecA intein inh, BJeLR lethal) | Mtb FBA confirm active | GDH-TPI counter-2 active
CCCCCN1CCCCC(NC(=O)c2ccc(C)cc2)C1=O (stereo unspecified)	none (no result: RecA intein inh, Mtb FBA inh, BJeLR lethal, GDH-TPI counter-1)
Cn1c(=O)c2cc(NC(=O)NCCc3cccs3)ccc2n1C/C=C/c1ccccc1	Mtb FBA inh 65.3 (no result: RecA intein inh, PrPC TRFRET, BJeLR lethal) | Mtb FBA confirm inactive | GDH-TPI counter-2 inactive
CC(=O)c1c(C)oc2c1C(=O)c1ccccc1C2=O	none
CCOc1ccc2oc(C(=O)OCC(=O)N3C(C)CCCC3C)c(C)c2c1 (stereo unspecified)	Mtb FBA inh 48 (no result: RecA intein inh, BJeLR lethal) | Mtb FBA confirm 91 | GDH-TPI counter-2 87
O=c1oc2ccc3ccccc3c2cc1-c1nc2ccccc2o1	Mtb FBA inh 46 | Mtb FBA confirm 73 | GDH-TPI counter-2 67
Nc1cccc2nc3ccccc3cc12	Mtb FBA inh 75 (no result: PrPC TRFRET) | Mtb FBA confirm inactive | GDH-TPI counter-2 inactive
COc1cccc(/C=C/c2nc(S(=O)(=O)c3ccccc3)c(N3CCC(C(N)=O)CC3)o2)c1	Mtb FBA inh 38, GDH-TPI counter-1 31 (no result: RecA intein inh, BJeLR lethal) | Mtb FBA confirm inactive | GDH-TPI counter-2 inactive | GDH-TPI DR 1.3
Cc1ccc(-c2cc(-c3ccccc3)c3c(N)c(S(C)(=O)=O)sc3n2)cc1	none (no result: RecA intein inh)
O=[N+]([O-])c1ccc(Nc2ccccn2)c([N+](=O)[O-])c1	none
CC(=O)Nc1nc2ncccn2c1-c1ccccc1	none (no result: RecA intein inh, Mtb FBA inh, BJeLR lethal, GDH-TPI counter-1)
COc1ccc(OC)c(/C=N/NC(=O)CSc2cc(C)nc3c(OC)cccc23)c1	Mtb FBA inh 30 | Mtb FBA confirm 50 | GDH-TPI counter-2 35
O=C(c1ccccc1)N1CCN(c2ccc(N3CCOCC3)nn2)CC1	Mtb FBA inh 32 | Mtb FBA confirm 28 | GDH-TPI counter-2 30
Cc1cccn2c(=O)c3cc(C(=O)NC4CCCCC4C)n(C)c3nc12 (stereo unspecified)	none
CSc1nccc(Oc2ccccc2Cl)n1	Mtb FBA inh 110 | Mtb FBA confirm inactive | GDH-TPI counter-2 inactive | GDH-TPI DR inactive
COc1ccc(-c2cc3nc4ccccc4n3c(N)c2C#N)cc1	Mtb FBA inh 41 | Mtb FBA confirm active | GDH-TPI counter-2 active
CC(C)CCNc1nc2c(cc1C#N)COC(C)(C)C2	Mtb FBA inh 64 | Mtb FBA confirm 192 | GDH-TPI counter-2 159
COCc1[nH]nc2c1C(c1cc(OC)c(O)c(OC)c1)C(C#N)=C(N)O2 (stereo unspecified)	none
COc1ccc(CNC(=O)c2cc3c(=O)n4cccc(C)c4nc3n(CC3CCCO3)c2=N)cc1 (stereo unspecified)	none
O=S(=O)(O)c1cccc2cccc(Nc3ccccc3)c12	Mtb FBA inh 95, GDH-TPI counter-1 31 | Mtb FBA confirm active | GDH-TPI counter-2 active
CCOC(=O)N1CCN(C(=O)Nc2ccc3nc(C)c(C)nc3c2)CC1	Mtb FBA inh 43 | Mtb FBA confirm active | GDH-TPI counter-2 active
O=C(Oc1ccc(N(C(=O)c2ccncc2)S(=O)(=O)c2ccc(F)cc2)cc1)c1ccncc1	none
Fc1ccccc1CNCCC(Cc1ccccc1)c1ccc2c(c1)OCO2 (stereo unspecified)	none
COc1ccc2oc(C(=O)OCC(=O)N3CCCCC3C)c(C)c2c1 (stereo unspecified)	Mtb FBA inh 63 (no result: RecA intein inh, BJeLR lethal) | Mtb FBA confirm 195 | GDH-TPI counter-2 169
CCc1nnc(NC(=O)c2nc(Cl)ccc2Cl)s1	none
O=C(NC(NC(=S)Nc1ccccc1C(=O)O)C(Cl)(Cl)Cl)c1ccco1 (stereo unspecified)	Mtb FBA inh 32.9 | Mtb FBA confirm inactive | GDH-TPI counter-2 inactive
CCN(C(=O)c1ccc2c(OC)n(CC)nc2c1)c1ccc(OC)cc1	Mtb FBA inh 31 | Mtb FBA confirm inactive | GDH-TPI counter-2 inactive
CC(=O)N1CCC2(CC1)C(C#N)=C(N)Oc1n[nH]c(C(F)(F)F)c12	none
COc1ccc(C(=O)N(CN2CCCC2=O)c2ccc(C)cc2)cc1	none
COCCCN1C(=O)[C@H](CC(=O)NCc2ccc(OC)c(OC)c2)[C@]2(C(=O)OC)CCCCC=C12	none (no result: RecA intein inh, Mtb FBA inh, BJeLR lethal, GDH-TPI counter-1)
CCN1CCN(CC(O)COc2ccc3c(C)cc(=O)oc3c2)CC1 (stereo unspecified)	Mtb FBA inh 52.8 | Mtb FBA confirm active | GDH-TPI counter-2 active
O=C(NCc1ccc2c(c1)OCO2)c1ccc(Br)o1	none
C=CCNc1oc(-c2ccc(-c3ccccc3)cc2)nc1C#N	none (no result: RecA intein inh, PrPC TRFRET, BJeLR lethal)
C/C(C=NNC(=O)CSc1nc2ccccc2n1Cc1ccccc1Cl)=C\c1ccccc1	none (no result: RecA intein inh, Mtb FBA inh, BJeLR lethal, GDH-TPI counter-1)

Screens from PubChem BioAssay.
